Screens from PubChem BioAssay.
tim23-1 inh: growth inhibitors of tim23-1 mutant yeast. 1.3% of 330,000 active. S. cerevisiae tim23-1 growth, BacTiter-Glo luminescence, 24 h. AID 463212. inhibition, % at 20 µM;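 active = growth inhibition of the mutant yeast at or above 50%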;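 also: temperature-sensitive mutant grown at 25 °C; plate controls were DMSO-treated mutant yeast for no effect and medium wells lacking yeast for full effect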
SKKanGAS inh: SKKanGAS growth inhibition; S. pyogenes SKKanGAS, kanamycin growth, BacTiter-Glo, 6 h; 1.3% of 300,000 active; inhibition, % at 7.5 µM; AID 1662;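 active = mean replicate score, as percent of positive control median, at least 50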;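 also: strain carries kanamycin resistance gene driven by streptokinase promoter and grows in 40 µg/ml kanamycin; loss of luminescence reflects streptokinase promoter inhibition or plain growth inhibition; 0% = median of DMSO wells and 100% = positive control at its reference dose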
tim10-1 inh: growth inhibitors of tim10-1 mutant yeast | S. cerevisiae tim10-1 ts strain growth, BacTiter-Glo, 24 h | 2.2% of 330,000 active | inhibition, % at 20 µM;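 active = inhibition of at least 40%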;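 also: mutant grown at 25 °C; 0% = DMSO wells with yeast and 100% = wells holding no yeast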
NLRP3 yeast inh: blocks the NALP3 inflammasome reconstituted in yeast; Yeast reconstituted NLRP3/ASC/caspase-1, beta-gal luminescence, 24 h; inhibition, % at 10 µM; 0.39% of 330,000 active;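 active = inhibition of 50% or more; inactive = inhibition below 50%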;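 also: plate controls were induced DMSO wells for no effect and uninduced yeast grown without galactose for full effect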
PfHsp90 yeast 2: growth inhibition of yeast expressing Plasmodium Hsp90; S. cerevisiae expressing PfHsp90, BacTiter-Glo ATP, 48 h; yeast lacking PDR1 and PDR3 efflux regulators; 0.32% of 310,000 active; inhibition, % at 9.4 µM;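 active = every replicate shows inhibition above about 80%, whatever the replicate mean, limit read from the data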;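 also: 0% = DMSO neutral controls and 100% = 20 µM radicicol positive controls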
TIM10 inh: inhibits growth of TIM10 yeast strain | S. cerevisiae TIM10 strain growth, BacTiter-Glo luminescence, 24 h | inhibition, % at 10 µM | 1.4% of 330,000 active;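 active = inhibition of 40% or more at the single tested concentration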;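 also: wild-type TIM10 isogenic control strain grown at permissive 25 °C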
tim10-1 confirm: confirmation of tim10-1 mutant yeast growth inhibitors. shares compounds with tim10-1 inh. S. cerevisiae tim10-1 ts strain growth, BacTiter-Glo, 24 h. inhibition, % at 20 µM. 56% of 7,400 active;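 active = inhibition of yeast growth at or above a set limit in either of two repeat tests at 20 µM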;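 also: tim10-1 mutant grown at permissive 25 °C to find synthetic lethal compounds; 0% = DMSO yeast wells and 100% = medium wells without yeast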
* hit, by the source's call; x = no result shown. This is a sample that favours compounds with a hit; in the whole collection about 4.5% have one here.

SMILES	tim23-1 inh	SKKanGAS inh	tim10-1 inh	NLRP3 yeast inh	PfHsp90 yeast 2	TIM10 inh	tim10-1 confirm
COc1ccc(NC(=O)CN(C)CC(=O)N2CCCCCC2)cc1	7.1	x	9.3	22.4	3.1	11.2	x
COc1cc(/C=C2/CCc3ccccc3C2=O)cc(OC)c1OC	41.9	-12.0	40.7*	18.4	1.1	39.6	29.2
CN(C(=O)c1cccc(NC(=O)Cc2ccc(NC(=O)C3CCN(C(=O)C4CC4)CC3)cc2)c1)C1CCCCC1	x	x	x	x	-20.0	x	x
C=CCN(C(=O)c1cccc(S(=O)(=O)N2CCN(C)CC2)c1)c1nc(-c2ccccc2)cs1	47.7	-2.1	49.9*	3.5	0.4	30.8	41.0*
N#C/C(=C\C=C\c1ccccc1[N+](=O)[O-])C(=O)NCc1ccccc1	48.9	0.6	45.0*	14.8	-7.6	38.1	34.9*
C=C(C)C(=O)NNc1ccccc1	47.7	9.3	41.0*	9.0	-43.0	7.6	37.1*
COc1ccc2c(c1)C(c1cccs1)=NNC(c1ccncc1)=N2	28.1	-0.5	-13.3	24.8	9.0	13.8	x
Cc1ccc(C(=O)O/N=C(\N)c2cccc([N+](=O)[O-])c2)cc1	24.7	-1.9	52.0*	19.8	4.0	39.2	71.8*
CCOc1ccc(C(C)C)cc1S(=O)(=O)n1ccnc1C	4.4	-2.6	41.1*	-8.5	-2.1	-11.2	5.5
S=C(Nc1ccc(Cl)cc1)c1nc2ccccc2[nH]1	36.2	76.4*	48.5*	8.8	-10.9	37.6	35.9*
Cc1cc(C)c(C(=O)c2cccs2)c(C)c1	x	x	x	x	-26.9	x	x
OC1(C#Cc2c(-c3ccsc3)oc3ccc(N4CCOCC4)cc23)CCCCC1	30.8	50.2*	41.0*	-0.7	-37.2	24.4	5.4
COc1ccc(OC)c(/C=C2\SC(N3CCCC(C)C3)=NC2=O)c1 (centres undefined)	41.1	17.8	43.2*	2.1	-15.9	11.1	27.9
Cc1ccc(S(=O)(=O)N2CCCCC2CCNC(=O)C(=O)NCc2ccco2)cc1 (centres undefined)	36.6	-16.7	42.3*	20.0	-13.4	0.5	13.4
CCc1ccc(CNC(=O)c2cc3c(C)nc4ccccc4c3o2)cc1	42.7	17.6	42.6*	18.4	3.7	-3.9	16.6
Cn1nc(C(=O)Nc2sc3c(c2C#N)CCCC3)ccc1=O	2.3	-9.9	1.2	35.7	-29.7	1.9	x
Cc1nc(C)c(-c2ccc(SCc3ccc([N+](=O)[O-])cc3)nn2)s1	20.7	-2.0	32.8	14.9	4.8	3.3	x
CCS(=O)(=O)c1ncc(Cl)c(C(=O)Nc2ccccc2OC)n1	18.1	0.9	-4.8	15.5	-7.5	-13.5	x
CC(C)(C)C(=O)Nc1cccc(-c2cc(-c3c(Cl)cccc3Cl)no2)c1	32.3	13.8	32.4	12.8	1.4	28.1	x
CCOC(=O)/C=C/C(=O)OCC(=O)Nc1ccc(C)cc1	33.5	1.2	40.6*	-12.9	17.5	28.6	36.6*
C[C@@]12CCC3[C@@](CCC4[C@@]3(C)CCC[C@@]4(C)C(=O)Nc3ccc(Cl)cc3)(CC1=O)C2 (some centres undefined)	41.0	x	26.4	32.8	x	27.6	x
Cc1occc1C(=O)Nc1sc2c(c1C(N)=O)CCCCC2	27.7	2.7	48.5*	3.4	-17.4	38.7	23.3
COC(=O)c1ccc2nc(NC(=O)C(C)C)sc2c1	33.0	-5.4	37.8	17.9	13.4	27.5	x
CCn1c(SCC(=O)Nc2nc(-c3ccc(C)cc3)cs2)nnc1-c1ccccc1	11.3	20.7	14.1	12.6	-6.1	9.7	x
c1ccc(Nc2cccc(Nc3ccccc3)c2)cc1	37.1	1.3	53.8*	16.1	-75.6	21.2	76.5*
SMILES	tim23-1 inh	SKKanGAS inh	tim10-1 inh	NLRP3 yeast inh	PfHsp90 yeast 2	TIM10 inh	tim10-1 confirm
Cn1c(=O)n(Cc2ccc(F)cc2)c(=O)c2c1nc1n2CCCN1C1CCCCC1	39.5	11.0	47.7*	-2.9	8.6	32.9	18.2
COc1cc(O)ccc1/C=N/NC(=O)c1ccc([N+](=O)[O-])cc1	-5.1	-5.3	1.9	-1.8	12.6	-1.6	x
O=c1cc(-c2ccccc2F)nc(-c2ccccc2F)o1	18.6	3.6	14.0	-15.0	16.4	13.7	x
COc1cc(/C=C/c2nc(-c3ccccc3O)n[nH]2)cc(OC)c1OC	45.3	-13.1	40.2*	-12.3	-32.6	37.7	27.7
COc1ccc(-c2oc3ccc(N4CCOCC4)cc3c2C#CC2(O)CCCCC2)cc1	35.7	69.2*	41.1*	0.3	-4.4	23.0	12.4
CC(C)c1ccc(NC(=O)CCNS(=O)(=O)c2ccc3[nH]c(=O)oc3c2)cc1	-1.3	-11.8	-11.9	6.5	-10.6	6.9	x
Cn1c(N/N=C/c2cccs2)nc2c1c(=O)n(Cc1ccccc1)c(=O)n2C	22.0	8.3	40.3*	8.8	7.5	25.0	22.1
COc1ccc(C=C(c2nc3ccccc3s2)c2nc3ccccc3s2)cc1O	35.3	14.3	29.9	21.3	38.5	30.3	x
CCOc1ccccc1NC(=O)CCS(=O)(=O)c1ccc(Br)cc1	35.8	-3.8	41.3*	-0.4	14.5	2.6	38.9*
CCC(C)Nc1nc(N)c([N+](=O)[O-])c(Nc2cc(OC)ccc2OC)n1 (centres undefined)	38.0	68.7*	40.3*	12.7	-135.0	32.1	15.2
COc1ccc(N2CCN(C(=O)COC(=O)c3ccc(CSC)o3)CC2)cc1	4.0	x	8.4	17.6	2.0	1.3	x
O=C(/C=C/c1cccnc1)c1ccc(F)c(F)c1	33.2	-3.8	40.1*	21.1	5.5	17.8	26.5
Cc1ccc2c(c1)CCCN2C(=O)c1cccs1	-1.6	-4.1	25.7	36.4	25.4	-1.8	x
CCc1cc(-c2[nH]ncc2-c2ccc(OC)cc2)c(O)cc1O	21.8	-5.9	35.7	21.4	-1.5	15.4	x
N=c1n(CCN2CCCCC2)c2ccccc2n1CC(=O)c1ccc(Cl)c(Cl)c1	-34.6	-4.6	14.1	39.6	x	-16.8	x
CC(C)c1ccc(/C=C2\C(=O)N(CCN3CCOCC3)C(=S)N2C)cc1	43.5	-4.6	44.7*	13.5	6.7	32.5	40.0*
Cc1ccc2[nH]c3c(c2c1)CN(C(=O)CN1c2ccc(F)cc2CCC1C)CC3 (centres undefined)	41.0	5.2	42.7*	23.6	-32.5	29.0	37.6*
Cc1ccc(NC(=O)COC(=O)c2ccc(NC(=O)CC#N)cc2)cc1S(=O)(=O)N1CCOCC1	8.8	x	-1.8	3.8	x	7.0	x
Cc1cccc(C)c1NC(=S)N(Cc1ccccc1)Cc1cccs1	34.1	1.6	42.1*	8.0	-39.0	24.1	39.2*
